# Source: PubChem BioAssay AID652042 (Broad Institute, 2013)
# Screen size: about 1,100 compounds; about 350 (32%) were called active. How the calls were made is not given here. Only a sample is shown. Potency and affinity values are given separately.
# Test: CEM21 lymphoblast cell cytotoxicity, dose response, cytotoxicity control for viral fusion inhibitor project, CellTiter-Glo luminescence, cherry-picked (AID 652042)
# Details: CEM21 cells viability, CellTiter-Glo ATP luminescence, 24 h; series mostly up to 35 µM; activity change, negative = cytotoxicity: at the top concentration
row,SMILES,"activity change, negative = cytotoxicity"
1,C[C@@H]1CN([C@@H](C)CO)C(=O)c2cc(C3=CCCC3)cnc2O[C@@H]1CN(C)Cc1ccc(C(=O)O)cc1,-7.71% (inactive)
2,C[C@H]1CN([C@@H](C)CO)C(=O)Cc2cc(N(C)C)ccc2O[C@H]1CN(C)Cc1ccc(Cl)c(Cl)c1,-11.3% (inactive)
3,C=C(C)c1cccc(C(C)(C)NC(=O)Nc2ccc(Cl)cn2)c1,0.575% (inactive)
4,O=C(NCc1ccccc1)c1ccc(C(=O)NCc2ccccc2)cc1,-1.78% (inactive)
5,Cc1ncccc1C(=O)N1CCCC(C(=O)c2ccc3c4c(cccc24)CC3)C1 (stereo not given),-1.97% (inactive)
6,CCOc1ccc(N(C)S(=O)(=O)c2cc(-c3cc(C)no3)ccc2C(C)C)cc1,-27.4% (inactive)
7,Cc1ccc(NC(=O)c2ccc(CN3CCc4ccccc4C3)cc2)cc1,-25.9% (inactive)
8,COc1ccc(NC(=O)c2ccc(Cl)c(S(=O)(=O)N3CCc4ccccc4C3)c2)cn1,-19.1% (inactive)
9,Cc1ccc2c(c1)c1c3n2CCN(CCC#N)C3CCC1 (stereo not given),1.35% (inactive)
10,CC(CCc1ccco1)NC(=O)CCc1nnc2ccc(NCc3ccccc3Cl)nn12 (stereo not given),-16.5% (inactive)
11,Cc1ccc(S(=O)(=O)N2CCC(=O)N(CCOC(=O)Nc3cccc(Cl)c3)CC2)cc1,-2.62% (inactive)
12,COc1ccc(C)cc1NC(=O)CCNS(=O)(=O)c1ccc2c(c1)CC(C)N2C(C)=O (stereo not given),9.67% (inactive)
13,COc1ccccc1Oc1ccc(S(=O)(=O)NCc2ccccn2)cc1,-8.66% (inactive)
14,O=C(C[C@H]1C[C@@H]2c3cc(NC(=O)C4CCOCC4)ccc3O[C@@H]2[C@@H](CO)O1)NCc1ccccc1F,-3.22% (inactive)
15,CC(C)CCN(N=O)[C@@H](Cc1ccccc1)CN(N=O)[C@@H](Cc1ccccc1)CN(C)N=O,-15.3% (inactive)
16,COc1ccc(-c2cc(=O)oc3c(C)c(O)ccc23)cc1,-5.8% (inactive)
17,C=C1CCN([C@@H](Cc2ccccc2)C(=O)NCCC(C)C)S(=O)(=O)c2ccccc21,-5.67% (inactive)
18,O=C(NCCc1ccccc1)c1ccc2c(c1)OCCO2,-9.04% (inactive)
19,CSCCC(NS(=O)(=O)c1ccc2c(c1)oc(=O)n2C)C(=O)NC1CCCc2ccccc21 (stereo not given),4.91% (inactive)
20,CC(=O)c1ccc([C@H]2C[C@@]34CN(C(=O)OC(C)(C)C)S(=O)(=O)[C@H]3C[C@H]2O4)cc1,2.58% (inactive)

row,SMILES,"activity change, negative = cytotoxicity"
1,CN(C)CC(=O)Nc1ccc2c(c1)[C@H]1C[C@@H](CC(=O)NCCc3ccccc3)O[C@H](CO)[C@H]1O2,-2.04% [at 30 µM] (inactive)
2,O=C(Nc1cccc(C(=O)O)c1)Nc1ccc2c(c1)OCO2,-7.93% (inactive)
3,COc1ccc(NC(=O)C2CCCN2S(=O)(=O)c2ccc3c(c2)CCC(=O)N3)cc1Cl (stereo not given),-0.458% (inactive)
4,O=C(COc1ccc(-n2cnnn2)cc1)Nc1ccc(F)c(F)c1,3.75% (inactive)
5,Cn1cccc1C(=O)OCC(=O)NCCc1ccc(S(N)(=O)=O)cc1,6% (inactive)
6,Cc1cc2c3c(c1)C1(SCC(=O)N1c1ccc(F)cc1)C(=O)N3C(C)(C)CC2C (stereo not given),-0.52% [at 16 µM] (inactive)
7,CCN(CC)S(=O)(=O)c1cc(NC(=O)C(=O)c2c(-c3ccccc3)cc3ccccn23)ccc1C,-16% (inactive)
8,CC(C)N(Cc1nc(-c2ccccc2)no1)C(=O)CN(C)S(=O)(=O)c1ccc(Br)cc1,-16% (inactive)
9,COc1cccc(S(=O)(=O)N[C@H]2CC[C@H](CC(=O)NCc3ccncc3)O[C@@H]2CO)c1,1.11% (inactive)
10,O=C(C[C@H]1C=C[C@@H](NC(=O)Nc2ccccc2F)[C@@H](CO)O1)NCc1ccc(Cl)cc1,-7.24% (inactive)
11,COc1cccc(CNC(=O)C[C@@H]2C=C[C@H](NC(=O)C3CCC3)[C@H](CO)O2)c1,0.694% (inactive)
12,O=C(NCC[C@@H]1CC[C@@H](NS(=O)(=O)c2ccccc2F)[C@@H](CO)O1)c1ccc(F)cc1,-1.41% (inactive)
13,O=C(C[C@@H]1CC[C@@H](NC(=O)c2ccncc2)[C@H](CO)O1)NCCc1ccncc1,-1.24% (inactive)
14,O=C(C[C@H]1CC[C@@H](NC(=O)Nc2ccccc2F)[C@@H](CO)O1)NCc1ccc(Cl)cc1,0.724% (inactive)
15,COC(=O)[C@@]1(C)[C@H]2C(=O)N(Cc3ccccc3)C(=O)[C@H]2[C@H]2CN=C(SCc3ccc(C#N)cc3)N21,-13.8% (inactive)
16,CN(C[C@H](Cc1ccccc1)N(C[C@H](c1ccccc1)N(CCc1ccccc1)N=O)N=O)N=O,-4.42% (inactive)
17,N#Cc1ccc(C(c2nnnn2CCc2ccccc2)N2CCCCCC2)cc1 (stereo not given),-20.5% (inactive)
18,Cc1ccc(C(c2nnnn2CS(=O)(=O)c2ccc(C)cc2)N2CCCC2)cc1 (stereo not given),-1.57% (inactive)
19,COc1ccc(NC(=O)Nc2ccc3c(c2)C(=O)N([C@@H](C)CO)C[C@H](C)[C@H](CN(C)Cc2ccncc2)OCCCC[C@H](C)O3)cc1,-11.8% (inactive)
20,Cc1ccc(C(C(=O)NC2CCCCC2)N(C(=O)c2csnn2)C2CCCC2)o1 (stereo not given),4.56% [at 16 µM] (inactive)

row,SMILES,"activity change, negative = cytotoxicity"
1,Cc1ccc(-c2nnn(CC(=O)N(CC3CCCO3)C(C(=O)NC3CCCCC3)c3ccc(F)cc3)n2)o1 (stereo not given),-2.01% (inactive)
2,COc1ccc(NC(=O)CN2CCC(C(N)=O)(N3CCCCC3)CC2)cc1,5.51% (inactive)
3,CC1CCN(C(=O)c2ncn3c2C(=O)N[C@@H](C)C3)CC1,-5.66% (inactive)
4,COc1ccc(-c2cc(C3CCN(c4cc(Cl)nc(N)n4)CC3)[nH]n2)cc1,-13.3% (inactive)
5,CCOc1ccc(OCc2cccc(C(=O)N/N=C/c3cccnc3)c2)cc1,-2.87% (inactive)
6,CC(c1nc2ccccc2c(=O)[nH]1)N(C)CCOc1ccc(Cl)cc1 (stereo not given),-7.82% (inactive)
7,Cc1ccc(S(=O)(=O)N(C)C)cc1NC(=O)COc1ccccc1C(=O)Nc1ccccc1,-16.9% (inactive)
8,Cc1ccccc1CCN(C(=O)c1csnn1)C(C(=O)NC1CCCC1)c1ccncc1 (stereo not given),-5.49% (inactive)
9,CC(C)CCN(C(=O)c1csnn1)C(C(=O)NC1CCCC1)c1ccc(F)cc1 (stereo not given),-7.24% (inactive)
10,CCOC(=O)c1ccc(NC2c3ncccc3C(=O)N2Cc2ccc(F)cc2)cc1 (stereo not given),-4.33% (inactive)
11,COc1cc(NC2c3ccccc3C(=O)N2Cc2ccccc2)cc(OC)c1OC (stereo not given),3.26% (inactive)
12,COc1ccc(-c2cc(=O)oc3c(C)c(O)c(CN(C)C)cc23)cc1,5.55% (inactive)
13,COc1ccc(S(=O)(=O)NNC(=O)C2Cc3c(ccc4ccccc34)O2)cc1 (stereo not given),-11.3% (inactive)
14,CN(C)S(=O)(=O)c1ccc(N2CCCC2)c(C(=O)NCCc2ccc(F)cc2)c1,-0.85% (inactive)
15,CC(C)n1c(NCCc2ccccc2)nc2c1c(=O)n(C)c(=O)n2C,-25.5% (inactive)
16,CC[C@]1(C(=O)OC)[C@H]2C(=O)N(Cc3ccccc3)C(=O)[C@H]2[C@H]2CN=C(SCc3ccc(C)cc3)N21,-9.52% (inactive)
17,COc1ccc(OC)c(CN2C(=O)c3ccccc3C2c2nnnn2-c2c(C)cccc2C)c1 (stereo not given),-7.17% (inactive)
18,COCc1[nH]nc2c1C(c1ccc(F)cc1)N(Cc1ccccc1)C2=O (stereo not given),-2.79% (inactive)
19,COc1ccc(CCN2C(=O)c3[nH]nc(-c4ccccc4O)c3C2c2ccc(C)cc2)cc1OC (stereo not given),-12.2% (inactive)
20,COc1ccc(CCN2C(=O)c3[nH]nc(-c4ccccc4O)c3C2c2cccc(O)c2)cc1OC (stereo not given),-2.82% (inactive)
